Bioassay records (PubChem BioAssay)
GALK inh: inhibits human galactokinase; Potency, µM (series often up to 57.5 µM), for the others: at the top dose activity, negative = inhibition, most hits filed as inhibitors; recombinant GALK, Kinase-Glo ATP luminescence, 1 h; 44,000 tested, under 10 active; AID 1347072;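 further: plate controls were full GALK reaction for no effect and reaction lacking GALK for full effect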
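Reactions with and without enzyme served as controls. GALK at 5 nM phosphorylates 100 uM galactose using 35 uM ATP (HEPES pH 8.0, Mg2+) for 1 h at RT, with luminescence read 10 min after adding Kinase-Glo Plus.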
NTMT1 inh: blocks human N-terminal methyltransferase 1 activity; Q9BV86; Potency, µM (doses to about 114 µM), without a hit: at the top dose activity change, negative = inhibition, most hits filed as inhibitors; 59,000 compounds, 2.5% hits; NTMT1 MTase-Glo SAH luminescence, purified enzyme; AID 1645870;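 further: potency means the concentration at half of the fitted maximal effect; plate controls were DMSO vehicle for no effect and no enzyme for full effect; nearly all actives have a fitted effect of over 65% in size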
FH mod: Identification of activators of human fumarate hydratase by quantitative high-throughput screening | Fumarate hydratase, mitochondrial (Homo sapiens), P07954 | FH coupled MDH/diaphorase resazurin fluorescence, 15 min | Potency, µM (doses to about 79.9 µM), for inactives: at the highest dose activity change, negative = inhibition, hits mostly inhibitors | 54,000 compounds, 0.22% hits; further: potency means the concentration at half of the fitted maximal effect; on the % scale 0 is the no-effect control and ±100 the full control effect; the screen sought activators but most active calls are inhibition curves; nearly all actives have a fitted effect of over 45% in size
Target sequence (P07954 whole entry, looked up): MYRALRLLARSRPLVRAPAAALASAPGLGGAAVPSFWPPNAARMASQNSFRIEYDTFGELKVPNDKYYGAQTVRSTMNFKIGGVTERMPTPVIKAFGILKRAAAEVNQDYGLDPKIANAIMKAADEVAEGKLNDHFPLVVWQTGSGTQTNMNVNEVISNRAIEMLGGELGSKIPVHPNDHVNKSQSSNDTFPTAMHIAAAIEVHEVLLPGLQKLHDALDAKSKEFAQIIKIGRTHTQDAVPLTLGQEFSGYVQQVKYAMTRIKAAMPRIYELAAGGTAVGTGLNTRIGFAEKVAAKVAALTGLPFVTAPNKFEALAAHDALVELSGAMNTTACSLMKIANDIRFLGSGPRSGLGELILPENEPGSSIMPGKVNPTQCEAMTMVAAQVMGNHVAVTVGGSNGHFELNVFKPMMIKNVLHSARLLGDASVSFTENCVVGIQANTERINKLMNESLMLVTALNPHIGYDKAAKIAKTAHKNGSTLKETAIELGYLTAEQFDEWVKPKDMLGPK
TSG101-PTAP inh: inhibitors of HIV-1 PTAP binding to human TSG101, validation | Q99816 | Fluorescence polarization, FITC-PTAP peptide/Tsg101, 20 min | Potency, µM (doses to about 115 µM), hits mostly inhibitors | 44,000 tested, under 10 active | AID 1347069; further: potency means the concentration at half of the fitted maximal effect; 0% is about no effect
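Compounds pinned into 10 uM Tsg101 binding domain, then 50 nM FITC-PTAP peptide added in pH 7.5 HEPES buffer; FP read after 20 min, room temperature. Total S+P intensity flags fluorescent compounds; active cut-off <25 µM, efficacy <60%.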
GPR32 ag: agonists of human resolvin D1 receptor DRV1 (GPR32). O75388. CHO-K1 GPR32 beta-arrestin PathHunter luminescence, 90 min; zero percent set by DMSO-only wells. activation, % at 76.9 µM. 48,000 compounds, 2.5% hits. AID 1346428;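 active means activation of at least 60% and not above a set upper limit, about 1 call in 100 departs from these limits; inconclusive means activation of 40% to 60%, or above that upper limit; inactive means activation under 40%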; further: 0% is about no effect
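Readings come from a cell-based beta-arrestin complementation format: CHO-K1 GPR32 stable cells (2,500/well) treated 90 min with compounds, then beta-Gal substrate added for 1 h before chemiluminescence imaging.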
B2AR arrestin ag: agonists recruiting beta-arrestin to human beta2-adrenergic receptor. P07550. HTLA Tango cells, beta-arrestin recruitment, luciferase luminescence, 18 h. Potency, µM (series often up to 46.1 µM), hits mostly activators. 44,000 tested, under 10 active;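 further: potency means the concentration at half of the fitted maximal effect; 0% = DMSO and full agonism = EC100 isoproterenol or metaproterenol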
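Receptor–beta-arrestin recruitment read by tTA-responsive luciferase: compound titrations (up to 46 µM) incubated 18 h with Tango cells, then luminescent substrate 15 min at room temperature. Concentration-response fits classified by r2, efficacy and activity.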
An asterisk follows results filed as active; i = inactive; ? = inconclusive; . = no result shown; ! = not confirmed by another sample; [ ] = dose if it differs, or a comment. Rows were chosen to be rich in hits. Some 3.7% of all compounds tested hit in one or more screens of this group. Unless noted, the call rests on the fitted dose curve; in most records, active means well fitted curve in the direction sought with a large enough effect; inconclusive means small, poorly fitted or top-dose-only effect, or another doubt; inactive means no such curve, though single readings can be large; an effect the other way counts as inactive or inconclusive.

SMILES | GALK inh | NTMT1 inh | FH mod | TSG101-PTAP inh | GPR32 ag | B2AR arrestin ag
Cc1ccc2nc(-c3c[nH]c4ccccc34)c(Nc3ccccc3C)n2c1 | 2% | -8% | 2% | i | -9 | i
COc1cccc(NC(CNS(=O)(=O)c2ccc(Cl)cc2)c2ccccc2)c1 (centres undefined) | 3% | 3% | ? | i | 77* | i
O=C(COc1ccccc1)NCCc1csc(-c2ccc(Cl)cc2)n1 | -5% | -3% | -26% | i | 95* | i
Cc1c(Cl)cccc1NC(=O)c1cc2sccc2n1Cc1ccc(F)cc1 | 1% | 89µM* | -11% | i | 0 | i
CCOC(=O)c1ccc(NC(=O)c2c(NCc3cccc(OC)c3OC)sc3c2CCC3)cc1 | 1% | 56µM* | -7% | i | -12 | i
COCCCNC(=O)Cn1c(=O)n(-c2ccc(Cl)cc2)c(=O)c2c3c(sc21)CCCCC3 | 4% | 1% | 1% | i | 60* | i
Cn1ccc2cc3c(cc21)CCN3C(=O)Nc1cccnc1 | . | 79µM*! | ? | . | -6 | .
COc1ccccc1N1CCN(c2ccc(NC(=O)c3ccc(C)cc3)cc2C(=O)O)CC1 | -4% | ? | -10% | i | -1 | i
COc1ccc(C(=O)Nc2ccccc2)cc1S(=O)(=O)Nc1ccc(Br)cc1 | 0% | -1% | -7% | i | 90* | i
Cc1cc(Br)ccc1NC(=O)C(Cc1ccccc1)NS(=O)(=O)c1ccc(Br)s1 (centres undefined) | 1% | 1% | -3% | i | 65* | i
NCCS | . | 32µM* | -17%[53.3 µM] | . | -15 | .
Cn1c(=O)cc(N2CCCC(N)C2)n(Cc2cc(F)ccc2C#N)c1=O (centres undefined) | . | -5%[57.5 µM] | -1% | . | . | .
CCOC(=N)c1nc2ccc3ncnc(Nc4cc(F)c(F)cc4Cl)c3c2s1 | . | -23% | . | . | . | .
CN(Cc1ccc(C(=O)O)cc1)c1ccc(OCc2c(-c3c(Cl)cccc3Cl)noc2C2CC2)nc1C(F)(F)F | . | ? | 16µM* | . | . | .
O=C(c1ccccc1)c1c(O)cc(O)cc1O[C@@H]1O[C@H](CO)[C@@H](O)[C@H](O)[C@H]1O | . | ? | -7%[53.3 µM] | . | . | .
COc1ccc(C(=O)Nc2ccc3oc(-c4cc(Cl)ccc4Cl)nc3c2)cc1Br | 0% | 79µM* | -3% | i | 1 | i
Cc1ccc(OCc2nc(-c3ccc(C(=O)NCCc4ccc(S(N)(=O)=O)cc4)cc3)oc2C)cc1 | 7% | -3% | 2% | i | 82* | i
CS(=O)(=O)c1ccc(C(=O)OCC(=O)N2CCN(C3CCCCC3)CC2)cc1[N+](=O)[O-] | . | -5% | . | . | . | .
COc1ccc(C2NC(=O)c3ccccc3N2)cc1COc1c(C)cc(NC(C)=O)cc1C (centres undefined) | . | 0% | . | . | . | .
Cn1cc(-c2ccc3nnc(Sc4ccc5nn(C)cc5c4)n3n2)cn1 | . | 15%[57.5 µM] | 2% | . | . | .
CCOc1ccccc1Nc1nc2ccccc2nc1NS(=O)(=O)c1ccc(Cl)cc1 | 0% | -17% | 4% | i | 67* | i
N#Cc1cc(NC(=O)Nc2nnc(-c3ccncc3)s2)ccc1Cl | . | -16% | . | . | . | .
CCOC(=O)c1c(Nc2ccc(O)cc2)nnc(-c2ccccc2)c1-c1ccccc1 | -12% | -2% | -6% | i | 66* | i
Cc1ccc(-c2nc3ccccc3[nH]2)cc1NC(=O)c1ccc(-c2cccc(Cl)c2)o1 | . | -3% | . | . | . | .
O=C(CN(Cc1cccc2ccccc12)C1CC1)Nc1ccc(N2CCOCC2)cc1 | . | 1% | . | . | . | .
COc1ccc(NCc2cccn2-c2nnc(N3CCCCC3)s2)cc1OC | 4% | -2% | ? | i | 84* | i
FC(F)(F)c1ccccc1-c1nc(NCc2ccc(-c3ccc4c(c3)OCCO4)cc2)c2ccccc2n1 | . | 12% | . | . | . | .
COC(=O)c1cc(NC(=O)c2ccc3c(c2)NC(=O)c2ccccc2S3)cc(C(=O)OC)c1 | -1% | ? | -1% | i | -18 | i
